# Most compounds without a hit are left out; they make up all but 6.3% or so of the library.
# TIM10 inh = inhibits growth of TIM10 yeast strain; S. cerevisiae TIM10 strain growth, BacTiter-Glo luminescence, 24 h; 330,000 tested, 1.4% active; inhibition, % at 10 µM; AID 463195;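 active means inhibition of 40% or more at the single tested concentration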;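 further: wild-type TIM10 isogenic control strain grown at permissive 25 °C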
# Mdm2 MdmX PPI = inhibitors of human Mdm2/MdmX interaction; 330,000 tested, 3% active; AID 485346; O15151+Q00987; inhibition, % at 8 µM; SaOS-2 split-luciferase Mdm2/MdmX complementation, luminescence;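 active means inhibition of at least 50% at 8 µM in the primary screen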
# MPTP inh = permeability transition pore inhibition; isolated mouse mitochondria, Ca2+ swelling absorbance, 30 min; 360,000 tested, 1.4% active; inhibition, % at 10 µM;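 active means inhibition of 50% or more, scaled per plate between neutral and stimulator controls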;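 further: 0% = DMSO wells given calcium and 100% = 1 mM EGTA wells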
# tim23-1 inh = inhibits growth of tim23-1 mutant yeast. 330,000 tested, 1.3% active. inhibition, % at 20 µM. S. cerevisiae tim23-1 growth, BacTiter-Glo luminescence, 24 h;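 active means growth inhibition of the mutant yeast at or above 50%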;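 further: temperature-sensitive mutant grown at 25 °C; plate controls were DMSO-treated mutant yeast for no effect and medium wells lacking yeast for full effect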
# tim10-1 inh = inhibits growth of tim10-1 mutant yeast. AID 463190. inhibition, % at 20 µM. 330,000 tested, 2.2% active. S. cerevisiae tim10-1 ts strain growth, BacTiter-Glo, 24 h;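 active means inhibition of at least 40%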;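 further: mutant grown at 25 °C; 0% = DMSO wells with yeast and 100% = wells holding no yeast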
# Rh123 counter = Rhodamine 123 counter-screen of mitochondrial pore hits; isolated mitochondria, membrane potential, Rhodamine 123 fluorescence; shares compounds with MPTP inh; inhibition, % at 10 µM; 5,000 tested, 78% active; in the data active means inhibition above about 22%;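 further: 0% = DMSO vehicle and 100% = positive control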
# MPTP abs DR = dose response confirmation of mitochondrial permeability transition pore inhibitors. isolated mitochondria swelling, absorbance. AID 651561. IC50, µM. 780 tested, 58% active. shares compounds with MPTP inh; in the data active means IC50 below about 20 µM
# MPTP cs DR = MPTP inhibitor counter-screen activity, dose response | shares compounds with MPTP inh | isolated mitochondria counterscreen, fluorescence read-out | IC50, µM | 780 tested, 49% active | AID 651564; in the data active means IC50 below about 80 µM
# An asterisk follows results filed as active; / = not tested or not shown.
SMILES,TIM10 inh,Mdm2 MdmX PPI,MPTP inh,tim23-1 inh,tim10-1 inh,Rh123 counter,others
O=C(Nc1ccc(Br)cc1)NC1CCCCCCC1,5,24,88*,1,-6,96*,
CCCn1c(=N)n(CCOc2ccc(OC)cc2)c2ccccc21,-15,27,54*,10,1,5,MPTP abs DR=8.8*;MPTP cs DR=23*
CCc1cc2cc(C)cc(C)c2nc1SCC(=O)N1CCN(C(=O)c2ccco2)CC1,-8,17,64*,20,3,30*,
CCC(=O)N1CCc2cc(S(=O)(=O)Nc3ccc4c(c3)OCCO4)ccc21,7,2,81*,8,15,58*,
CC(NC(=O)c1cc(COc2ccc3ncccc3c2)on1)c1ccc(F)cc1 (configuration not stated),-20,14,94*,22,-14,86*,
O=C(Nc1ccc(Cl)cc1)OCCn1nnnc1C(c1ccccc1Cl)N1CCOCC1 (configuration not stated),21,30,72*,19,20,85*,
O=C(N/N=C/c1ccc2c(c1)OCO2)c1ccc2c(c1)OCO2,-1,-17,-2,1,-9,/,
O=C(CNC(=O)C12CC3CC(CC(C3)C1)C2)OCc1cc(=O)n2cc(Br)ccc2n1,4,-11,-2,23,23,/,
Cc1cccc(C)c1NC(=O)CNC(=O)CNC(=O)c1ccc2ccccc2c1,/,/,0,/,/,/,
CC(=O)NC(c1ccc(N(C)C)cc1)c1cc(Cl)c2cccnc2c1O (configuration not stated),/,/,1,/,/,/,
CN(CC(=O)Nc1cccc(F)c1)CC(=O)Nc1ccccc1[N+](=O)[O-],-25,11,78*,3,1,51*,
CCCS(=O)(=O)NC(=O)C1(C)CCCN(C(=O)C(C)(C)Oc2ccc(Cl)cc2)C1 (configuration not stated),/,/,-2,/,/,/,
CCC(C)Sc1cc(C(F)(F)F)c(C(=O)Nc2ccc(Cl)cc2)cn1 (configuration not stated),-17,42,75*,4,7,87*,
CCNC(=O)c1ccc(C2SCC(=O)N2Cc2ccco2)cc1 (configuration not stated),0,11,1,13,3,/,
COc1ccc(S(=O)(=O)N2CCOCC2)cc1NC(=O)c1c(C)noc1C,/,/,-1,/,/,/,
OC1c2c(F)cccc2N=C2CCCCN21 (configuration not stated),/,/,-2,/,/,/,
CC(C)NC(=O)Nc1nnc([C@H]2C[C@H](O)[C@@H](CO)O2)s1,/,/,1,/,/,/,
Cc1csc2c(N3CCN(C(=S)Nc4ccc(F)cc4F)CC3)ncnc12,20,38,92*,36,23,91*,
CC1Cc2ccccc2N1S(=O)(=O)c1cnc(Cl)c(Cl)c1 (configuration not stated),-71,30,1,4,-24,/,
O=C(NCCN1CCC(n2c(=O)[nH]c3ccccc32)CC1)c1ccccc1C(F)(F)F,/,/,0,/,/,/,
Fc1cccc(NC(=S)Nc2cccnc2)c1,-5,13,2,-10,-8,/,
COc1ccccc1CNC(=O)COC(=O)/C=C/c1ccc2c(c1)OCO2,3,-23,-1,13,0,/,
CCN(CC)c1ccc2c(-c3ccc(S(=O)(=O)O)cc3S(=O)(=O)[O-])c3ccc(=[N+](CC)CC)cc-3oc2c1,39,37,64*,33,29,1,
Cn1nc(CC(=O)Nc2ccc3c(c2)CCC3)c2ccccc2c1=O,-4,23,95*,-2,2,78*,
Cc1cc(SCC(=O)N/N=C/c2ccc(O)c(O)c2O)c(C)cc1Br,34,48,92*,50,33,57*,
CCOC(=O)/C=C/C(=O)Nc1cc(S(=O)(=O)Nc2ccc(OC)cc2)ccc1N1CCOCC1,1,30,57*,2,-13,70*,
CCc1ccccc1NC(=O)Nc1cc(F)ccc1F,23,-22,58*,18,28,88*,
Nc1nc2ccccc2cc1C(=O)NCc1ccc(-c2ccccc2)cc1,/,/,106*,/,/,103*,
Brc1ccc2nc(C3CCCCC3)c(Cc3ccsc3)n2c1,/,/,1,/,/,/,
COc1ccc(NC(=O)C2(C)CCN2C(=O)c2ccccc2CCc2ccccc2)cc1OC (configuration not stated),/,/,7,/,/,/,

# Bioassay records deposited in PubChem by Sanford-Burnham Center for Chemical Genomics.
